The text below walks through data of PubChem BioAssay (EPA / NIEHS).

Inconclusive results are not listed. Calls of active or inactive are those of the source. Rule for the calls, unless noted: active = hit-call score of the fitted dose curve at least 0.9, where 1 is the maximum; inactive = score below 0.9.

Assay [1] has as its target Paired box protein Pax-6 (Homo sapiens) (UniProt P26367). The assay can be described thus: ATG_Pax6_CIS: Attagene CIS-FACTORIAL HepG2 Assay for human Paired Box 6 (PAX6) (AID 2282956). Particulars: HepG2 CIS-FACTORIAL PAX6 reporter transcription, RNA readout; actives raise or lower the signal. The procedure, abridged: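 Values derive from bidirectional curve fitting of reporter mRNA signal relative to DMSO. HepG2 cells bearing transfected cis-regulated MRTUs were exposed for 24 h; transcripts were read by RT-PCR and capillary electrophoresis.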

A short description of assay [2]: ATG_PXRE_CIS: Attagene CIS-FACTORIAL HepG2 Assay for human Pregnane X Receptor Element (PXRE) (AID 2282957). The settings on record: HepG2 Attagene CIS-FACTORIAL PXRE reporter, mRNA; actives raise or lower the signal. In short, it runs like this:
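Using HepG2 transfected with multiple reporter transcription units, endogenous factor-driven transcription was scored as reporter mRNA after 24 h exposure.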

Assay [3] in a line: ATG_PPRE_CIS: Attagene CIS-FACTORIAL HepG2 Assay for human Peroxisome Proliferator-activated Response Element (PPRE) (AID 2282958). The settings on record: HepG2 PPRE cis-element reporter, Attagene transcription factor profiling; actives raise or lower the signal. In short, it runs like this: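 PPRE activity in HepG2: transient cis-reporter transfection, 24 h compound incubation, reporter mRNA by RT-PCR and CE fluorescence; gain/loss fitted against DMSO.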

Assay [4] is described as follows: ATG_Sox_CIS: Attagene CIS-FACTORIAL HepG2 Assay for human SRY-box transcription factor (SOX) (AID 2282960). Particulars: HepG2 Attagene cis-factorial SOX reporter, mRNA; actives raise or lower the signal. In short, it runs like this:
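HepG2, cis reporter units, 24 h exposure. Reporter mRNA: RT-PCR → FAM labelling → HpaI → CE fluorescence. Bidirectional fit vs DMSO.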

For assay [5], the target named is Transcription factor Sp1 (Homo sapiens) (UniProt P08047). The assay can be described thus: ATG_Sp1_CIS: Attagene CIS-FACTORIAL HepG2 Assay for human Specificity Protein 1 (Sp1) (AID 2282961). The settings on record: HepG2 Sp1 cis-reporter transcription, actives raise or lower the signal. The procedure, abridged: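 Liver-derived HepG2 cells, cis-element reporter library, 24 h treatment; RNA isolated, cDNA amplified with reporter-specific primers, FAM-labeled fragments sized on capillary analyzer. DMSO baseline, bidirectional curve fit.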
Transcription factor Sp1 (Homo sapiens), sequence (P08047 whole entry, looked up, the tested form may be a part): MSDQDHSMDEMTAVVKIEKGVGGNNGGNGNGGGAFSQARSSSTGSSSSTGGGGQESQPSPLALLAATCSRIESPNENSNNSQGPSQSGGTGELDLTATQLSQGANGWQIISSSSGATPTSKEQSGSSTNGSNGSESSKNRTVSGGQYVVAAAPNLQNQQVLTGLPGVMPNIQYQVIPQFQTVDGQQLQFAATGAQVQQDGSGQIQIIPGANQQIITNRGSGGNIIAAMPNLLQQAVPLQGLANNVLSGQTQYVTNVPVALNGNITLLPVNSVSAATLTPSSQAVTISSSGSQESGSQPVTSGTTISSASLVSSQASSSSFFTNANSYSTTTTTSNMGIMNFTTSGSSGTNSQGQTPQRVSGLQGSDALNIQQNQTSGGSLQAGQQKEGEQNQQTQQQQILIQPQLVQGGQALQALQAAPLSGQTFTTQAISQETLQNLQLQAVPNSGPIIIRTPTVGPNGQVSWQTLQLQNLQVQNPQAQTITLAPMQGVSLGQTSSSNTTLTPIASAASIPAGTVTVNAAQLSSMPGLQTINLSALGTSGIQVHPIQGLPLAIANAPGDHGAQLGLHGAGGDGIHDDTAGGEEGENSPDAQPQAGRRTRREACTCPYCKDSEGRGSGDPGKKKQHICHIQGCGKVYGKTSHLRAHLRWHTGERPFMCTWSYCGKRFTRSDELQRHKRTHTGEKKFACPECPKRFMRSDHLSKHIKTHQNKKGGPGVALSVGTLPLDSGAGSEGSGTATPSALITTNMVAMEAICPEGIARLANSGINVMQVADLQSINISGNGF

Assay [6] in a line: ATG_SREBP_CIS: Attagene CIS-FACTORIAL HepG2 Assay for human Sterol Regulatory Element Binding (SREBP) (AID 2282962). Particulars: HepG2 Attagene cis-factorial SREBP reporter, mRNA; actives raise or lower the signal. The procedure, abridged:
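Values derive from bidirectional curve fitting with DMSO as baseline. The underlying measurement is reporter mRNA from cis-element-regulated units in transiently transfected HepG2, quantified by RT-PCR and capillary electrophoresis after 24 h exposure.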

In assay [7] the target is Signal transducer and activator of transcription 3 (Homo sapiens) (UniProt P40763). The assay can be described thus: ATG_STAT3_CIS: Attagene CIS-FACTORIAL HepG2 Assay for human Signal Transducer and Activator of Transcription 3 (STAT3) (AID 2282963). Particulars: HepG2, Attagene cis-factorial STAT3 reporter transcription; actives raise or lower the signal. In short, it runs like this: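 Cis-factorial format: endogenous transcription factors in HepG2 drive transfected reporter units. After 24 h treatment, reporter RNA was reverse-transcribed, amplified, FAM-labelled and HpaI-digested before CE analysis; activity scored in both directions against DMSO.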
Signal transducer and activator of transcription 3 (Homo sapiens), sequence (P40763 whole entry, looked up): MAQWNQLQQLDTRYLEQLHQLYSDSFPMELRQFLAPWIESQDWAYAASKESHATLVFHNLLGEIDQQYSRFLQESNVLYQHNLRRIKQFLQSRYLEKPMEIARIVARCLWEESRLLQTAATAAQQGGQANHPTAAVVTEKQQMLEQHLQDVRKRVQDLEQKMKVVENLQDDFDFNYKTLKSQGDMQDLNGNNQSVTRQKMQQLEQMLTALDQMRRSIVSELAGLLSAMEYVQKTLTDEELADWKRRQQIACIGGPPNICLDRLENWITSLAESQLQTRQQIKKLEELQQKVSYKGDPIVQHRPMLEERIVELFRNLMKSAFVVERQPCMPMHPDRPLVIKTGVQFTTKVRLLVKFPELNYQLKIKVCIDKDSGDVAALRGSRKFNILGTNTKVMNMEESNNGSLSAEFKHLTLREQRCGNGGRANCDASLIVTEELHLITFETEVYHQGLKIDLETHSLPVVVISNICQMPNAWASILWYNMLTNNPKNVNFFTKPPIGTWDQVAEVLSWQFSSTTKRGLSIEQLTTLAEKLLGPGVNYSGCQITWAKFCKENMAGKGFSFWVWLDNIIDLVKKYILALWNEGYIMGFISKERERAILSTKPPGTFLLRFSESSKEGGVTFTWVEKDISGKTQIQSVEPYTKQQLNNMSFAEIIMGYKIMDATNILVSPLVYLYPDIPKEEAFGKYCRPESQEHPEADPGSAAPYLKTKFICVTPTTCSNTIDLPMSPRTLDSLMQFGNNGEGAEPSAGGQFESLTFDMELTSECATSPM

Assay [8] is described as follows: ATG_TA_CIS: Attagene CIS-FACTORIAL HepG2 Assay for human TA Basal Promoter (AID 2282964). Particulars: HepG2 Attagene CIS-factorial TA basal promoter reporter; actives raise or lower the signal. The procedure, abridged:
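Background internal-marker endpoint from a 52-component HepG2 cis-reporter panel. Cells treated 24 h; reporter transcripts quantified via RT-PCR and CE fluorescence against DMSO baseline.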

A short description of assay [9]: ATG_TCF_b_cat_CIS: Attagene CIS-FACTORIAL HepG2 Assay for human T-Cell-Factor with beta-catenin (TCF/b-cat) (AID 2282965). Particulars: HepG2 TCF/beta-catenin cis-reporter transcription, actives raise or lower the signal. In short, it runs like this:
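Endogenous transcription factor activity is captured through cis-promoter reporter constructs transiently introduced into human HepG2 liver cells. Induced reporter mRNA is measured after 24 h and fitted bidirectionally relative to DMSO.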

The nature of assay [10]: ATG_TAL_CIS: Attagene CIS-FACTORIAL HepG2 Assay for human TAL Basal Promoter (AID 2282966).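 Note: background control endpoint measuring basal TAL promoter reporter mRNA not a specific factor.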 Particulars: HepG2 Attagene cis-factorial TAL promoter reporter; actives raise or lower the signal. The procedure, abridged: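 After 24 hours of chemical exposure, transfected HepG2 cells yielded RNA that was converted to 6-FAM-labelled, HpaI-digested reporter fragments for capillary electrophoresis. Values derive from bidirectional fitting against DMSO controls.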

A short description of assay [11]: ATG_TGFb_CIS: Attagene CIS-FACTORIAL HepG2 Assay for human Transforming Growth Factor (TGF) (AID 2282967). Particulars: HepG2 Attagene CIS TGFb reporter, mRNA transcription; actives raise or lower the signal. In short, it runs like this: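 Liver HepG2 line, cis-factorial reporter panel, 24 h dosing. Quantitation: RT-PCR products labeled with 6-FAM, cut with HpaI, resolved by capillary electrophoresis; DMSO-referenced bidirectional analysis.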

Assay [12] is described as follows: ATG_VDRE_CIS: Attagene CIS-FACTORIAL HepG2 Assay for human Vitamin D Receptor Element (VDRE) (AID 2282968). Particulars: HepG2 VDRE cis-reporter transcription, actives raise or lower the signal. In short, it runs like this:
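Measures endogenous factor activity through cis-element-driven reporter transcripts in transiently transfected HepG2. Cells are treated 24 h; reporter mRNA is quantified by RT-PCR and capillary electrophoresis; fitting is bidirectional.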

Assay [13] deals with Steroid hormone receptor ERR1 (Homo sapiens) (UniProt P11474). The assay can be described thus: ATG_ERRa_TRANS: Attagene TRANS-FACTORIAL HepG2 Assay for human Estrogen-Related Receptor alpha (ERRa) (AID 2282971; active = hit-call score of the fitted dose curve at least 0.9, where 1 is the maximum). The settings on record: HepG2 Attagene TRANS reporter, ERRa transactivation. The procedure, abridged: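 Reporter transcript induction was quantified by RT-PCR and capillary electrophoresis of FAM-labelled, HpaI-cut products after 24 h treatment of HepG2 cells carrying transiently transfected GAL4-UAS reporter units and an exogenous ERRa-Gal4 fusion; activity scored as increase over DMSO.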
Steroid hormone receptor ERR1 (Homo sapiens), sequence (P11474 whole entry, looked up, the tested form may be a part): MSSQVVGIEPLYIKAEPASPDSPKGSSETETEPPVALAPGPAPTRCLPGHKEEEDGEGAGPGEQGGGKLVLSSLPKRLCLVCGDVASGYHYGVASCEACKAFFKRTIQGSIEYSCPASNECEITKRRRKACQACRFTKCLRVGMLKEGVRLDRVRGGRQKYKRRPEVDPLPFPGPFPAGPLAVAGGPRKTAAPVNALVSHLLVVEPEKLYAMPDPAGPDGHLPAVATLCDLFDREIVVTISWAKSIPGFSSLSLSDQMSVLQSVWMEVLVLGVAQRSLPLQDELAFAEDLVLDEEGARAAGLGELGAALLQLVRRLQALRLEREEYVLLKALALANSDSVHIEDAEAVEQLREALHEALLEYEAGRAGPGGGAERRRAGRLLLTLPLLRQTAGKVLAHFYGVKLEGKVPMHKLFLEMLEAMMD

Assay [14] deals with X-box-binding protein 1 (Homo sapiens) (UniProt P17861). Description: ATG_Xbp1_CIS: Attagene CIS-FACTORIAL HepG2 Assay for human X-box Binding Protein 1 (XBP1) (AID 2282972). The settings on record: HepG2 XBP1 cis-element reporter, Attagene multiplex; actives raise or lower the signal. The procedure, abridged:
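Human hepatoma HepG2, cis-element reporter system, 24 h treatment; mRNA quantified by RT-PCR/CE fluorescence; fit relative to DMSO.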

Assay [15] is described as follows: ATG_M_19_TRANS: Attagene TRANS-FACTORIAL HepG2 Assay for M19 Transcription Factor (Internal Marker) (AID 2282974; active = hit-call score of the fitted dose curve at least 0.9, where 1 is the maximum). The settings on record: HepG2 Attagene TRANS-FACTORIAL M19 internal marker reporter. In short, it runs like this: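 Transfected HepG2 (GAL4-UAS MRTUs), 24 h compound, TriZol RNA, DNase-treated RT, reporter PCR, FAM label, HpaI digest, CE fluorescence; gain vs DMSO.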

A short description of assay [16]: ATG_RORE_CIS: Attagene CIS-FACTORIAL HepG2 Assay for human RAR-related Orphan Receptor Element (RORE) (AID 2282959). The settings on record: HepG2 Attagene cis-factorial RORE reporter, mRNA; actives raise or lower the signal. In short, it runs like this:
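A 24-hour exposure of transfected HepG2 hepatoma cells precedes RNA isolation and reporter RT-PCR. Labeled products are digested with HpaI and resolved by capillary electrophoresis, with gain or loss of signal scored relative to DMSO.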

The target in assay [17] is Nuclear receptor subfamily 1 group I member 3 (Homo sapiens) (UniProt Q14994). Description: ATG_CAR_TRANS: Attagene TRANS-FACTORIAL HepG2 Assay for human Constitutive Androstane Receptor (CAR) (AID 2282969; active = hit-call score of the fitted dose curve at least 0.9, where 1 is the maximum;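 note: activators raise reporter mRNA above DMSO so AC50 marks induction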). The settings on record: HepG2 Attagene TRANS-FACTORIAL CAR reporter. In short, it runs like this: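 Signal is reporter mRNA induction relative to DMSO, measured 24 h after dosing by RT-PCR with fluorescent primer extension and capillary electrophoresis. Human HepG2 liver cells carried transiently transfected chimeric NR-Gal4/GAL4-UAS reporter constructs.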
Nuclear receptor subfamily 1 group I member 3 (Homo sapiens), sequence (Q14994 whole entry, looked up, the tested form may be a part): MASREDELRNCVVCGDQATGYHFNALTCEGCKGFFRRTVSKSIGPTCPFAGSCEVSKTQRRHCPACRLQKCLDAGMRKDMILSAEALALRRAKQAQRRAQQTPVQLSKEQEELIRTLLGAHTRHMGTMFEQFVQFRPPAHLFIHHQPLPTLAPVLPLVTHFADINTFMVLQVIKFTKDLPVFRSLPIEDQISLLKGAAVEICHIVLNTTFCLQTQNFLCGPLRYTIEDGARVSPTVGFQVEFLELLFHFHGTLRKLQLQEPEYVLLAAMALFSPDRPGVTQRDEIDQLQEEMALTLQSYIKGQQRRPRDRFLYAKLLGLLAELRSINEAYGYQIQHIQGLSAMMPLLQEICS

In assay [18] the target is Estrogen receptor (Homo sapiens) (UniProt P03372). Description: ATG_ERa_TRANS: Attagene TRANS-FACTORIAL HepG2 Assay for human Estrogen Receptor alpha (ERa) (AID 2282970; active = hit-call score of the fitted dose curve at least 0.9, where 1 is the maximum). Particulars: HepG2 Attagene TRANS ERa GAL4 reporter, mRNA. In short, it runs like this:
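Liver-derived HepG2 cells expressing chimeric nuclear receptor-Gal4 proteins from transient transfection were exposed for 24 hours. Gain of reporter mRNA signal versus DMSO, read by capillary electrophoresis of FAM-labelled PCR products, was recorded.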

Assay [19] can be described thus: ATG_GAL4_TRANS: Attagene TRANS-FACTORIAL HepG2 Assay for GAL4 (Internal Marker) (AID 2282976; active = hit-call score of the fitted dose curve at least 0.9, where 1 is the maximum). The settings on record: HepG2 Attagene TRANS GAL4 internal marker reporter. In short, it runs like this: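 First, HepG2 cells were transfected with reporter units under GAL4-UAS control. Next, they were treated with chemical for 24 h. Finally, RNA was reverse-transcribed, PCR-amplified, FAM-labelled and resolved by capillary electrophoresis, with induction scored against DMSO.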

X-box-binding protein 1 (Homo sapiens), sequence (P17861 whole entry, looked up): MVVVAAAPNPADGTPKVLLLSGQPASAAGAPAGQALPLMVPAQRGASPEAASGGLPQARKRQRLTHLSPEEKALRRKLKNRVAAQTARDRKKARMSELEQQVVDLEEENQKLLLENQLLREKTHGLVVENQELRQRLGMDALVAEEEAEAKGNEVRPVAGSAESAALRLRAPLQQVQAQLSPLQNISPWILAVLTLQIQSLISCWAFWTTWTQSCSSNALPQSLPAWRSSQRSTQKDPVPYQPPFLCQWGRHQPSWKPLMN
Estrogen receptor (Homo sapiens), sequence (P03372 whole entry, looked up, the tested form may be a part): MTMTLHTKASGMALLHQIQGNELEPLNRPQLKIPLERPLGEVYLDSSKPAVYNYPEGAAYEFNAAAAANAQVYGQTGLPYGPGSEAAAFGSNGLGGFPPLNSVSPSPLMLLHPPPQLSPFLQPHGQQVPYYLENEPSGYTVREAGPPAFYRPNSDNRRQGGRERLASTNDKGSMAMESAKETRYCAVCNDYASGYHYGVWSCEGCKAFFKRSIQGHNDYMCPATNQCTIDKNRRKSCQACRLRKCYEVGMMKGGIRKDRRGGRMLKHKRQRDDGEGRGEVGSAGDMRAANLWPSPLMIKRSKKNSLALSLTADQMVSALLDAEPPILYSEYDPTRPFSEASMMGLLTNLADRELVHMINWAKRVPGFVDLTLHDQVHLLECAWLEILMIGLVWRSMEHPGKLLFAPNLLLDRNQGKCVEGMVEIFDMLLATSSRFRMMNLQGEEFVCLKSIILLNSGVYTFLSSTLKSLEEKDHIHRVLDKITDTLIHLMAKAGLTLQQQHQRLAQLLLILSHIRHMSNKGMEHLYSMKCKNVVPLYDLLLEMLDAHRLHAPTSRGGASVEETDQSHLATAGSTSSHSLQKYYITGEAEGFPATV
Paired box protein Pax-6 (Homo sapiens), sequence (P26367 whole entry, looked up): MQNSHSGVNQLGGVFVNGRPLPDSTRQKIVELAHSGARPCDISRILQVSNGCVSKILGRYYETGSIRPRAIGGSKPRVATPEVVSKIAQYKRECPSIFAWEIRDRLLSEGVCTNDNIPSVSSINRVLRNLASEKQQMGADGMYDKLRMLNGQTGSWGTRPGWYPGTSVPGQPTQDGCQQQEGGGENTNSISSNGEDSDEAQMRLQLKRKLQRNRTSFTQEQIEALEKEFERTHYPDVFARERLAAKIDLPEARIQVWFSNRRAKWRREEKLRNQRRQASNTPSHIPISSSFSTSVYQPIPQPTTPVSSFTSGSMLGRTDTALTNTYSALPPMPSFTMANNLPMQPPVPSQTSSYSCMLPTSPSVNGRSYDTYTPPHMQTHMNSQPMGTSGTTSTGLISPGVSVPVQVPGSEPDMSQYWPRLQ

As a reminder, the AC50 is the concentration at which the activity in the assay is half-maximal. For `CC(C)C(=O)C(C)C`, the AC50 in assay [1] was 42.4 µM (active); in assay [4], 19.5 µM (active); in assay [9], 61.5 µM (active); in assay [12], 55.2 µM (active); in [14] it was 34.7 µM (active). Moreover, the outcome in assay [2], in [3], in [5], in assay [6], in assay [7] and in assay [8] was inactive. Besides, the compound was called inactive in assay [10], in assay [11], in assay [13] and in assay [15].
In the case of `CC(=O)NS(=O)(=O)c1ccc(N)cc1`, the call in assay [1], in assay [2], in assay [16], in assay [4], in assay [5] and in [6] was inactive. The compound was classed as inactive in [7], in [8], in assay [9], in assay [10], in assay [11] and in assay [12]. Besides, the outcome in assay [17], in [18], in assay [14] and in [19] was inactive.
As for `C[Si](C)O[Si](C)(C)O[Si](C)(C)O[Si](C)C`, the result in assay [1], in assay [16], in [4], in [5], in [6] and in assay [7] was inactive. Besides, the result in assay [8], in [9], in assay [11], in assay [12], in assay [14] and in [19] was inactive. Moreover, the half-maximal activity concentration (AC50) was 17 µM (active) in assay [2] and 30.3 µM (active) in assay [18].
For `CC(=O)[C@@]1(O)CC[C@H]2[C@@H]3C[C@H](C)C4=CC(=O)C=C[C@]4(C)[C@@]3(F)[C@@H](O)C[C@@]21C`, the outcome in assay [1], in [2], in assay [3], in assay [4], in assay [6] and in assay [7] was inactive. In addition, the call in [8], in assay [9], in assay [10], in assay [11], in assay [12] and in assay [13] was inactive. The call in [14] and in assay [15] was inactive.
As for `COc1ccc(C(Cl)=C(c2ccc(OC)cc2)c2ccc(OC)cc2)cc1`, the compound was called inactive in assay [1], in assay [16], in assay [4], in assay [5], in [6] and in assay [7]. In addition, the result in assay [8], in [9], in assay [10], in assay [11], in assay [17] and in assay [13] was inactive. Further, the result in assay [14] was inactive. Further, the AC50 was 2.54 µM (active) in assay [2] and 4.46 µM (active) in assay [12].
`CC(C)(c1cc(Br)c(OCCO)c(Br)c1)c1cc(Br)c(OCCO)c(Br)c1`: the half-maximal activity concentration (AC50) in assay [1] is 17.4 µM (active); in assay [2], 0.484 µM (active); in assay [6] it was 18 µM (active); in assay [9] it was 7.14 µM (active); in assay [10], 27 µM (active); in assay [12] it was 1.22 µM (active). Also, in assay [14], the AC50 is 30.1 µM (active). In addition, the compound was called inactive in assay [3], in assay [4], in [7], in assay [11], in [18] and in assay [15].
